Measured values: the OligoGym collection

The sequences below were run against NXF5 (assay: pooled miR-30 sensor sort-seq; sequence = guide strand). Settings: shRNA.
Also: reference of the scale not given here.

Sequence	sensor-assay potency score (higher = more potent)
TTTTGTGTGCTTTAGCAGCTTC	0.239
TTCGTGGACATTTTGTGTGCTT	-0.318
TACATAGGCAGACTGGTCCGAG	-0.391

The sequences below were run against OAS3 in the same assay as above. Settings: shRNA.

Sequence	sensor-assay potency score (higher = more potent)
TTGAACTGGGAGTCCTTCCCGC	-0.289
TTGACCGTCCAGTAGACACAGA	-0.525
TTGTAGTCCGTGAAGCAGTTGA	-0.0592
TTTGGTGCCAGAACTGAGCTGC	0.736
TGTAGCTCTGTGAAGCAGGTGG	0.189
TTCTCTACGAACTCCTTCCGCG	-0.635
TAGGCTGAAAGCATCCTTCTTA	0.0263
TTTGTTCTGAGCCGCAACCTGG	-1.14
TTCAGAATCACAGCCACCCTTG	-0.336
TTCAACATCACAGCCATCCCTT	-0.469
TACCAGTGCTTCACCAGCCGGA	-0.364
TAGACTTGAGAGCTGGGCCTGG	-0.478

The sequences below were run against OCA2 in the same assay as above. Settings: shRNA.

Sequence	sensor-assay potency score (higher = more potent)
TTGTCTTGGATCAAGGTTGAGC	-0.397
TTTGTGAAGATCACTTCTGCAA	0.623
TTATAAAGCTTTCTGTTCCAGT	-0.265
TAGCAGGTATCTTCGCTCCCAG	-0.952
AACAGTGCAGGACACAACCATC	-1.7
TAACACATCCCAACAGTGCAGG	-0.397
TTTTCTTCTTCAAACAGTGGGG	-0.306
TTCAGTTCAACAATCTCACTGG	0.691
TTTGTTCTCCAACATATTCTAT	-1.25
TTGAGCACCTCACACAACCTTA	-0.642
TTGTTCTCCAACATATTCTATT	-1.21

The sequences below were run against OCLM in the same assay as above. Settings: shRNA.

Sequence	sensor-assay potency score (higher = more potent)
AATACCACTCTTATAAAGGATT	-1.36
TTTAAATAGAAGAGTATACTAA	-0.591
AAGAGTATACTAATGTGTCTGC	0.0499
TATACTAATGTGTCTGCTAAGG	-1.53
TTAAATAGAAGAGTATACTAAT	-0.462
TAATACCACTCTTATAAAGGAT	-0.68
AAAGAATACCAGGATAGCCATA	-1.76
TCTGCTAAGGTAAATCTTTAAC	-1.77
ACTAATGTGTCTGCTAAGGTAA	-1.12
ATAGAAGAGTATACTAATGTGT	-0.144
TAGAAGAGTATACTAATGTGTC	-0.0959
TACTAATGTGTCTGCTAAGGTA	-0.482
